Compound activity: PubChem, National Center for Advancing Translational Sciences (NCATS)
rTrxR1 inhibitor: inhibitors of rat thioredoxin reductase 1. 390,000 compounds, 1% hits. Potency, µM (titrated, usually from 114 µM), inactives show at the highest dose activity change, negative = inhibition, usual class: inhibitors. recombinant rTrxR1, NADPH fluorescence consumption, selenite substrate. O89049; further: nearly all actives have a fitted effect of over 65% in size
Target sequence (O89049 whole entry, looked up): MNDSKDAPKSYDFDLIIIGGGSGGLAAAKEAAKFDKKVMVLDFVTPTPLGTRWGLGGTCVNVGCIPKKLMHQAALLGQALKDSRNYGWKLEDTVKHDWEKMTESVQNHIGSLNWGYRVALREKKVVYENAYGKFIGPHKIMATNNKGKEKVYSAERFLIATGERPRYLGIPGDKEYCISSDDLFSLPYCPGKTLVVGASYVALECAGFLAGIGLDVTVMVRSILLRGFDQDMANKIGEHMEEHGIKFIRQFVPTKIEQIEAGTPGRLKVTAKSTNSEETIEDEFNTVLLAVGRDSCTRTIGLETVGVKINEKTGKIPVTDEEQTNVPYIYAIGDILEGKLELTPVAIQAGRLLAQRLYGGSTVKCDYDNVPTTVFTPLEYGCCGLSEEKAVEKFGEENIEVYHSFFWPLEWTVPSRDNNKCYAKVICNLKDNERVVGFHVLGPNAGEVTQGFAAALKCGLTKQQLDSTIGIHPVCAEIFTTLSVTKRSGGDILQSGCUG
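Rat TrxR1 (90 nM in the dispensed reagent) was pre-reduced with 400 uM NADPH for 5 min at room temperature, then incubated with compound for 15 min. After 400 uM selenite was added, NADPH fluorescence (Ex 340/Em 450 nm) was followed for 8 min.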
TrxR1 substrate: rat thioredoxin reductase 1 substrate activity | purified TrxR1 substrate turnover, NADPH consumption readout | O89049 | 390,000 compounds, 0.01% hits | Potency, µM (titrated, usually from 114 µM), without a hit: at the top dose activity change, negative = substrate turnover | AID 588456; further: nearly all actives have a fitted effect of over 50% in size
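Rat TrxR1, dispensed at 90 nM, was prereduced with 400 uM NADPH (final) for 5 min at ~22 deg C, then incubated with compound 15 min before 400 uM selenite. A first-read NADPH fluorescence drop versus no-compound background flagged substrates.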
VDR inh: inhibitors of human vitamin D receptor; VDR-SRC2-3 peptide fluorescence polarization, 2 h; Potency, µM, for inactives: max response, negative = inhibition, most hits filed as inhibitors; 400,000 compounds, 0.93% hits; AID 504847
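Measured by FP: displacement of SRC2-3 coactivator peptide from VDR by library compounds, following a two-hour ambient incubation.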
KAT2A inh: inhibitors of human GCN5L2 histone acetyltransferase; Q92830; GCN5L2 HAT assay, ThioGlo1 CoA-SH fluorescence; Potency, µM (highest dose often 58.9 µM), for inactives: at the top dose activity change, negative = inhibition, hits mostly inhibitors; 390,000 compounds, 0.21% hits
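GCN5L2 (20nM final) in 50mM HEPES, 0.1mM EDTA pH 7.5, 0.01% Tween-20 was preincubated 15 min at room temperature with compound, then given ThioGlo1 (50uM), H3(1-25) peptide (75uM) and acetyl-CoA (70uM); CoA-thiol fluorescence (Ex340/Em540) was read at 0 and 20 min.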
Active calls of the source: *; ? = inconclusive; . = no result given; [ ] = remark or other dose. A selection: hits, their analogues and other compounds. The true share with any hit is near 1.8%. The call rests on the fitted dose curve; in most records, active means well fitted curve in the direction sought with a large enough effect; inconclusive means small, poorly fitted or top-dose-only effect, or another doubt; inactive means no such curve, though single readings can be large; an effect the other way counts as inactive or inconclusive. On the % scale 0 is the no-effect control and ±100 the full control effect; potency means the concentration at half of the fitted maximal effect.

SMILES | rTrxR1 inhibitor | TrxR1 substrate | VDR inh | KAT2A inh
Cn1c(/C(C#N)=C/c2cccc(O)c2)nc2ccccc21 | -2%[57.1 µM] | -1%[57.1 µM] | 79µM* | 0%
COc1ccc(CNC(=O)/C=C/c2ccc(OCCCF)cc2)cc1 | 1% | -3% | 8% | 0%
O=C(Nc1ccc(Cc2ccncc2)cc1)C1CCC(N2C(=O)C3C4C=CC(C5CC45)C3C2=O)CC1 (configuration not stated) | 0% | -8% | 4% | -6%
COc1ccc(/C=C/C(=O)c2ccc(C)s2)cc1 | . | . | 32µM* | -11%
O=C1CN(C(=O)COC(=O)c2ccc(N3CCCCCC3)c([N+](=O)[O-])c2)c2ccccc2N1 | 12%[57.1 µM] | 6%[57.1 µM] | 1% | -6%
CC(=O)Oc1ccc(N2C(=O)C3C4C=CC(CO)(O4)C3C2=O)cc1 (configuration not stated) | 3.2µM* | 9%[57.1 µM] | 45µM* | ?
O=C1C=CC(=O)N1CCCCCCN1C(=O)C=CC1=O | 0.71µM* | 6% | 3.2µM* | 0%
CN(C1CCCCC1)S(=O)(=O)c1ccc(=S)[nH]c1 | ? | -13% | 50µM* | -3%
CCCCN(CCCC)c1ccc(C=Nc2ccc(/C=C/c3ccnc4ccccc34)cc2)cc1C | -12% | -12% | . | .
CC(=C(CCOP(=O)(O)O)SC(=O)c1ccccc1)N(C=O)Cc1cnc(C)nc1N | . | . | -2% | 8%[21.4 µM]
CCCCCCCCN1[C@@H](CC(=O)OC)c2ccc(/C=C/C(=O)OC)cc2S1(=O)=O | 16% | -5% | . | .
O=C(c1cc(-c2cccc(Cl)c2)on1)N1CCCCCC1 | 3% | -8% | -9% | -7%
CCOc1ccc(/C=C/c2[nH]c(=O)[nH]c(=O)c2[N+](=O)[O-])cc1 | 22%[57.1 µM] | 8%[57.1 µM] | ? | 2%
CC(C)OC(=O)c1c(-c2ccccc2)c(-c2ccccc2)nn(C)c1=O | 7% | 5%[0.457 µM] | -1% | 7%
Cc1nnc(SCC2=C(C(=O)O)N3C(=O)C(NC(=O)COc4ccccc4)C3SC2)s1 (configuration not stated) | 7.9µM* | 0%[57.1 µM] | ? | -1%
O=C(COC(=O)/C=C/c1ccccc1[N+](=O)[O-])NC1CCS(=O)(=O)C1 (configuration not stated) | 29%[57.1 µM] | 11%[57.1 µM] | -7% | -10%
COc1ccc(N(Cc2cc(=O)[nH]c3ccccc23)C(=O)CCl)cc1 | 6.3µM* | 7% | ? | 2%
CCn1c(=S)[nH]c2ccccc21 | 89µM* | 529% | -5% | -1%
O=C(c1ccc(Cl)cc1)C(CN1CCCC1)c1ccccc1 (configuration not stated) | 35µM* | 9% | 25µM* | -3%
CCC1Nc2ncnc(N3CCOCC3)c2N(Cc2ccccc2)C1=O (configuration not stated) | -4%[57.1 µM] | 2%[57.1 µM] | 3% | -4%
O=C(CNC(=O)c1ccccc1)N=Nc1c(O)[nH]c2ccc(Br)cc12 | 1%[57.1 µM] | -2%[57.1 µM] | 13% | -5%
CC(C)c1onc(-c2c(Cl)cccc2Cl)c1COc1ccc(/C=C/c2cccc(C(=O)O)c2)c(Cl)c1 | . | . | ? | 13µM*
O=C(Nc1ccc(S(=O)(=O)N2CCCC2)cc1)c1ccccc1 | 22%[57.1 µM] | 11%[57.1 µM] | 6% | -1%
C=C[C@@H]1c2cc(C)ccc2N(S(=O)(=O)c2ccc(C)cc2)[C@H](c2ccc(C(=O)OC)cc2)C1(C#N)C#N | 22% | 8% | . | .
O=C(Oc1ccccc1)N1CCC[C@@]2(CCN(c3ncccn3)C2)C1 | . | . | -8% | -2%
SMILES | rTrxR1 inhibitor | TrxR1 substrate | VDR inh | KAT2A inh
Cn1cnc([N+](=O)[O-])c1Oc1cccc(O)c1 | 25µM* | -11% | ? | 0%
c1coc(CNc2ncnc3c2nc2n3CCCC2)c1 | -2% | 8% | . | .
O=C(COC(=O)c1cc(-c2ccco2)nc2ccccc12)NCc1ccccc1 | 45µM* | 29% | -11% | -10%
CCOC(=O)C1=C(C)OC(N)=C(C#N)C1c1c(C)nn(-c2ccccc2)c1Cl (configuration not stated) | -28% | -4% | 71µM* | ?
NC(=O)CSc1oc(-c2ccco2)nc1S(=O)(=O)c1ccccc1 | 40µM* | 4% | 4% | -4%
Cc1noc(C)c1C(=O)OCC(=O)Nc1ccc(C(N)=O)cc1 | 15%[57.1 µM] | 4%[57.1 µM] | -15% | -10%
O=C(CCCc1ccccc1)Nc1ccccc1[N+](=O)[O-] | 9%[57.1 µM] | -4% | 20µM* | -8%
COC(=O)c1c(-c2cccs2)csc1NC(=O)COc1c(C)ccc(C)c1C | 17% | -7% | 22µM* | ?
CCOc1ccccc1N1CSC2=C(C#N)C(c3c(OC)ccc4ccccc34)CC(=O)N2C1 (configuration not stated) | ? | 2%[57.1 µM] | ? | 28µM*
CCN(CC)C(=O)/C(C#N)=C/c1cc(O)c(O)c([N+](=O)[O-])c1 | . | . | ? | 41%
Cc1nn(C(=O)c2ccccc2)c(C)c1S(=O)(=O)N1CCOCC1 | -25%[57.1 µM] | 0%[57.1 µM] | -4% | -1%
CN(C)/[N+]([O-])=N/Oc1cc(F)c([N+](=O)[O-])cc1[N+](=O)[O-] | 20µM* | -10% | . | .
CCOC(=O)c1ccc(N2CSC3=C(C#N)C(c4cccs4)CC(=O)N3C2)cc1 (configuration not stated) | -15%[57.1 µM] | -4%[57.1 µM] | 89µM* | ?
O=C(O)c1cc(O)c2c(c1)[C@@H]([C@H]1c3cc(C(=O)O)cc(O)c3C(=O)c3c(O[C@@H]4O[C@H](CO)[C@@H](O)[C@H](O)[C@H]4O)cccc31)c1cccc(OC3O[C@H](CO)[C@@H](O)[C@H](O)[C@H]3O)c1C2=O (some centres not stated) | 5% | -3% | -29% | 0.5µM*
Cc1ccccc1-c1ccc2ncnc(NCCN3CCOCC3)c2c1 | . | . | 50µM* | -24%
Cc1ccc2cc(CN(Cc3ccccc3)Cc3nnnn3C3CCCC3)c(=O)[nH]c2c1 | 15% | -3% | 4% | -11%
Cc1ccc(-n2cc(C(=O)OCc3ccc(F)c(F)c3)c3ccccc3c2=O)cc1 | -11%[57.1 µM] | 2%[57.1 µM] | 2% | 1%
Clc1ccc(/C=C/c2ccc3ccccc3n2)cc1Cl | ? | -4% | . | .
C#CCOCCOCCOCCNc1nc(N2CCN(C(=O)[C@H](CCCCN)n3cc(CN)nn3)CC2)nc(N2CCN(C(=O)[C@H](CCCCN)n3cc([C@@H](N)[C@H](C)CC)nn3)CC2)n1 | 45µM* | 12% | -1% | -1%
COc1cccc(-c2cc(C(F)(F)F)nc(NCCc3ccccc3)n2)c1 | 27% | 8% | -4% | -22%
Brc1cccc[n+]1CCC[n+]1ccccc1Br | 6.3µM* | -12% | . | .
CCOc1ccc(C(=O)C(CCC(CN(C)C)C(=O)c2ccc(OCC)cc2)CN(C)C)cc1 (configuration not stated) | 2.8µM* | -10% | ? | -2%
O=c1[nH]c(SCc2cccc(Cl)c2)nc2ccccc12 | 2% | 0% | -10% | -5%
S=c1[nH]cc(-c2ccccc2)n1-c1ccccc1 | -22% | -4% | -3% | 3.5µM*
O=[N+]([O-])c1cccc(SSc2cccc([N+](=O)[O-])c2)c1 | 98% | -12% | 4µM* | .
SMILES | rTrxR1 inhibitor | TrxR1 substrate | VDR inh | KAT2A inh
Cc1ccc(-n2c(-c3ccccc3)nsc2=NC#N)cc1 | 10% | -5% | ? | .
CN(C)c1ccc(-c2cncnc2-n2ccnc2)cc1 | . | . | 45µM* | ?
COc1ccc(OC)c(/C=C/c2ccc3ccccc3[n+]2C)c1 | -16% | -6% | . | .
CCC1Nc2ncnc(N3CCOCC3)c2N(Cc2ccc(OC)cc2)C1=O (configuration not stated) | 6% | -1% | 79µM* | 1%
O=c1c(-c2ccc(Cl)cc2)nc2cnc(N3CCNCC3)nc2n1Cc1ccc(F)cc1 | . | . | 34% | -27%
C=CCN1C(=CCO)[C@H]2C[C@H]3[C@@H]1CC[C@@]31c3ccccc3N3C=C4[C@@H]5N(/C=C/2[C@H]31)c1ccccc1[C@]51CC[C@H]2[C@H]1C[C@@H]4/C(=C/CO)N2CC=C | . | . | 5% | -26%[21.4 µM]
COc1ccc(C(=O)OCC(=O)NC2CC2)cc1[N+](=O)[O-] | 24% | 2% | -9% | -3%
Nc1ccc(O)cc1 | 14µM* | ? | 79µM* | .
